# According to PubChem BioAssay (NCI):
# The panel holds about 83,000 compounds, 20% with a hit somewhere; the sample as a whole holds those more often.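 Cells were grown in 96-well plates and exposed to the test compound at a single concentration for 48 hours; results are reported as percent growth, with values below 10 considered active.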 Unmarked numbers belong to inactive results. The source made the active and inactive calls.
# System: HL-60(TB) leukemia
# Assay: NCI-60 one-dose screen, 48 h (100 = growth as untreated, 0 = no growth, -100 = all killed)
# Conditions: 10 µM unless noted
row,SMILES,growth
1,COc1ccc(-c2nc3cc(C)ccc3n2CC(=O)N=Nc2c(O)[nH]c3ccc(OC)cc23)cc1,-62.1% (active)
2,COc1ccccc1NC(=O)c1ccc(NC(=O)CCl)s1,-53.8% (active)
3,CCCn1c(=O)c2[nH]c(-c3ccc(OCc4nc5ccc(C#N)cc5[nH]4)cc3)nc2n(CCC)c1=O,95.4%
4,COc1ccc(Cc2nn(CC(=O)N/N=C/c3ccc([N+](=O)[O-])cc3)c(=O)c3c(C)noc23)cc1,109%
5,COc1cc2oc(-c3cccc(C(=O)Nc4ccc(Cl)cc4)c3)cc(=O)c2c(OCCNC(=O)[C@@H](N)CO)c1OC,-29.2% (active)
6,N#Cc1ccc(NC(=O)CSc2ccc(-c3ccc(Br)cc3)nn2)cc1,82.9%
7,Cc1c(C(=O)NNC(=O)c2ccc(Cl)cc2)nnn1-c1ccc(Cl)cc1,100%
8,CC(=O)Nc1ccc(-c2cn(-c3cccc(C(=O)Nc4ccc(N5CCN(C)CC5)cc4)c3)nn2)cn1,64.6%
9,c1ccc(-c2csc(Nc3cccc(Nc4nc(-c5ccccc5)cs4)c3)n2)cc1,65.9%
10,COc1cnc2c(c1)C(=O)c1c-2n(CCCNCCO)c(=O)c2cc(OC)c(OC)cc12,61.3%
11,CN1CCN(Cc2ccc(NC(=O)c3cncc(C#Cc4cnc5ccc(N[C@@H]6CCOC6)nn45)c3)cc2C(F)(F)F)CC1,-57.9% (active)
12,COc1cc(CNC(=O)/C=C/c2ccc3c(c2)OCO3)ccc1OCc1cn(-c2cccc(C(F)(F)F)c2)nn1,69.7%
13,Cn1cc(-c2cc(N)n3nc(-c4cn(C)c5ccccc45)cc3n2)c2cc(Cl)ccc21,-26% (active)
